This note sets out measurements from the supplement of paper PMC7724964.

Holding throughout (test): phage ELISA signal ratio (GST-PRM binding over GST background); higher = stronger binding of peptide-phage to the PRM
(In general: An ELISA detects its analyte on a solid surface through an enzyme-linked reagent.)

The target of experiment [1] is TLN1 309-401 IRS (domain begin residue: 309, domain end residue: 401), Q9Y490. Summed up:
(§1)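 Human peptide recognition domains were expressed in 96-well plates as fusions to the C-terminus of glutathione S-transferase (GST) and selected against an M13 phage library displaying randomized hexadecapeptides, cysteine-free and glycine-flanked, on the gene-8 major coat protein. Five selection rounds were run, and approximately 48 individual clones from rounds 4 and 5 were tested by phage ELISA. Each value is the ELISA signal on the GST-domain fusion divided by the signal on GST alone. Positive clones were sequenced.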

The target in experiment [2] is T1, TDRD1 261-449 TUDOR (domain begin residue: 261, domain end residue: 449), Q9BXT4.
T1 chain: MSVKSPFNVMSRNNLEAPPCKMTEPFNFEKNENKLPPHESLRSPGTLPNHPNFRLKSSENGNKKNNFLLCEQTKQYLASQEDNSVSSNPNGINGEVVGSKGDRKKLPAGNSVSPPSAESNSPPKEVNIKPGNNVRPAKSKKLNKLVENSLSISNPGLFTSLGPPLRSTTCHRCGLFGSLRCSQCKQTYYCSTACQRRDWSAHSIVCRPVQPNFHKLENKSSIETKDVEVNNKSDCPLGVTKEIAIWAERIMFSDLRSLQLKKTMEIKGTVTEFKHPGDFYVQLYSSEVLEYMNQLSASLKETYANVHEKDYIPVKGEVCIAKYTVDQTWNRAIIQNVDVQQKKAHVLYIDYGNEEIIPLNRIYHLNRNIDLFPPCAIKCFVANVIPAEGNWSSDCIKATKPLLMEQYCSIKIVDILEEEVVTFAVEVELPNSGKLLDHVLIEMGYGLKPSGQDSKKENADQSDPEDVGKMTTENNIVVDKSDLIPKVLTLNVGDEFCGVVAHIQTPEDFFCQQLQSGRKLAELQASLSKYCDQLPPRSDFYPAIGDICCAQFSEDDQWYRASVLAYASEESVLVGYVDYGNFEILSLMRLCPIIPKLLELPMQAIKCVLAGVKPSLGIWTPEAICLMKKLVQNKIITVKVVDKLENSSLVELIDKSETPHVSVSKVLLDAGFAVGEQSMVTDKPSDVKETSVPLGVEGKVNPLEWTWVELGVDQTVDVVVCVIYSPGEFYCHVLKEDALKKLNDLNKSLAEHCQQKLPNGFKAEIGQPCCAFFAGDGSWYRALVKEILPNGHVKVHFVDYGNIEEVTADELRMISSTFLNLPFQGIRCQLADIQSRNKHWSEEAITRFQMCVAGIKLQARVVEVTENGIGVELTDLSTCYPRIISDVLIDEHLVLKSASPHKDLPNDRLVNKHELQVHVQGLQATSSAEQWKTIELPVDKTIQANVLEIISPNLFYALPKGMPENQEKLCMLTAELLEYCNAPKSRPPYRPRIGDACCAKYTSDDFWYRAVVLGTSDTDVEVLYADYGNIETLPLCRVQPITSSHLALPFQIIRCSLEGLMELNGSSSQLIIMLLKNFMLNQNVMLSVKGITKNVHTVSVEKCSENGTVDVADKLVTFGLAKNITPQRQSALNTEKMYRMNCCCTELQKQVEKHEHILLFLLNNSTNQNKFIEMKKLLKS
Summed up:
as §1

Experiment [3] deals with TLN2 312-417 IRS (domain begin residue: 312, domain end residue: 417), Q9Y4G6. The procedure, abridged:
as §1

For experiment [4], the target named is T2, TCEA2 231-299 TFIIS_C (domain begin residue: 231, domain end residue: 299), Q15560.
T2 chain: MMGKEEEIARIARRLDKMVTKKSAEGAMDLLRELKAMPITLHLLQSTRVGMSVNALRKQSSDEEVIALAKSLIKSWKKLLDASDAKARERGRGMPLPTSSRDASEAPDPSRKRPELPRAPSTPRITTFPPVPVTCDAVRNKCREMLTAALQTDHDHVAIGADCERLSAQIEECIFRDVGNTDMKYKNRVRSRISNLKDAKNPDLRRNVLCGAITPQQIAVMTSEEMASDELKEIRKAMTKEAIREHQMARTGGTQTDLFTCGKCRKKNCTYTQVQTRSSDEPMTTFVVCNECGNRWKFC
The procedure, abridged: as §1

Experiment [5] has as its target T3, STAM 1-143 VHS (domain begin residue: 1, domain end residue: 143), Q92783.
T3 chain: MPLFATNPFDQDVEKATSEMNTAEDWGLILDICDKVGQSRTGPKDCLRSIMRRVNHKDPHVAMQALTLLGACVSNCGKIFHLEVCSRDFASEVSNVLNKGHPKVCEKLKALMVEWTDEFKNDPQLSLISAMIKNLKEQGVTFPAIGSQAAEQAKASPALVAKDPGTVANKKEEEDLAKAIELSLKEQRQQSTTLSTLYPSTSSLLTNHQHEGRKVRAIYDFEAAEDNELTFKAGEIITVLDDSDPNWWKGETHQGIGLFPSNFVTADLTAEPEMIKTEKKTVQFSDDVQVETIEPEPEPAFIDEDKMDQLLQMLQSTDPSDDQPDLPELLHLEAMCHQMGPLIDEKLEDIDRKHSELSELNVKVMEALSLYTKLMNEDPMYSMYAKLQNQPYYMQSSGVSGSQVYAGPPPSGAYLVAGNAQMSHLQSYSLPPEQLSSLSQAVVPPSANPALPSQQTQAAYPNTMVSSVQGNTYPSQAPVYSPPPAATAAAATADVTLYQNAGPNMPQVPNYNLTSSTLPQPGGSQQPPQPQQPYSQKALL
Summed up: as §1

Experiment [6] concerns the target T4, TERF1 58-268 TRF (domain begin residue: 58, domain end residue: 268), P54274.
T4 chain: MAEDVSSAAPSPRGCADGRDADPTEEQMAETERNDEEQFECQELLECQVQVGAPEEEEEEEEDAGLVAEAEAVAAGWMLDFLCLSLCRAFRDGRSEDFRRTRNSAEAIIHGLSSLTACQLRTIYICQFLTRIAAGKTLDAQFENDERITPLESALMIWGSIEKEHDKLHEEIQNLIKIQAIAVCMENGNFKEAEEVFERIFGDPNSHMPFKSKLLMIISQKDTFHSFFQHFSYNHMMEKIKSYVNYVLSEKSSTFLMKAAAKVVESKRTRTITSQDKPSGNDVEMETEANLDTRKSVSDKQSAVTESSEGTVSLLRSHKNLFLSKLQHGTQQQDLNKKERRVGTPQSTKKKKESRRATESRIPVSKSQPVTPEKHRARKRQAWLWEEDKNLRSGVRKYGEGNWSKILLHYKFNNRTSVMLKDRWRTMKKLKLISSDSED
Summed up:
as §1

Experiment [7] addresses T5, TDRKH 290-430 TUDOR+SNase (domain begin residue: 290, domain end residue: 430), Q9Y2W6.
T5 chain: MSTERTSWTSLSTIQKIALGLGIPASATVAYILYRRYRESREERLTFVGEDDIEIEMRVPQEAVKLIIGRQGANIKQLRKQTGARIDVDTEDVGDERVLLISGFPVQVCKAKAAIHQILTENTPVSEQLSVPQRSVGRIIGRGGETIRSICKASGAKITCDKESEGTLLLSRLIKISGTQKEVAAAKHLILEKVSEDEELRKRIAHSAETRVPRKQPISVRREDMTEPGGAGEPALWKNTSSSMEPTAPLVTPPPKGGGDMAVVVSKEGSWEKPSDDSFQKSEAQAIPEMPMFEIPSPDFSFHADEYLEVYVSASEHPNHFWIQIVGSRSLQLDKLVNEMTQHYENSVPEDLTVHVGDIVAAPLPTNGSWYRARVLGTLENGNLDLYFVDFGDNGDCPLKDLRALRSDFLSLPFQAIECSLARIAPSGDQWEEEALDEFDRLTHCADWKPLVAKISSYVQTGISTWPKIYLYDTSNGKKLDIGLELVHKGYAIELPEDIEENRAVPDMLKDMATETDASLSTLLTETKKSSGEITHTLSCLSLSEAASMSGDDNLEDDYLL
Summed up: as §1

Experiment [8] addresses SUB1 58-127 PC4 (domain begin residue: 58, domain end residue: 127), P53999. The procedure, abridged:
as §1

Sequence of TLN1 309-401 IRS (domain begin residue: 309, domain end residue: 401), Q9Y490 (Q9Y490 whole entry, the tested form may be a part): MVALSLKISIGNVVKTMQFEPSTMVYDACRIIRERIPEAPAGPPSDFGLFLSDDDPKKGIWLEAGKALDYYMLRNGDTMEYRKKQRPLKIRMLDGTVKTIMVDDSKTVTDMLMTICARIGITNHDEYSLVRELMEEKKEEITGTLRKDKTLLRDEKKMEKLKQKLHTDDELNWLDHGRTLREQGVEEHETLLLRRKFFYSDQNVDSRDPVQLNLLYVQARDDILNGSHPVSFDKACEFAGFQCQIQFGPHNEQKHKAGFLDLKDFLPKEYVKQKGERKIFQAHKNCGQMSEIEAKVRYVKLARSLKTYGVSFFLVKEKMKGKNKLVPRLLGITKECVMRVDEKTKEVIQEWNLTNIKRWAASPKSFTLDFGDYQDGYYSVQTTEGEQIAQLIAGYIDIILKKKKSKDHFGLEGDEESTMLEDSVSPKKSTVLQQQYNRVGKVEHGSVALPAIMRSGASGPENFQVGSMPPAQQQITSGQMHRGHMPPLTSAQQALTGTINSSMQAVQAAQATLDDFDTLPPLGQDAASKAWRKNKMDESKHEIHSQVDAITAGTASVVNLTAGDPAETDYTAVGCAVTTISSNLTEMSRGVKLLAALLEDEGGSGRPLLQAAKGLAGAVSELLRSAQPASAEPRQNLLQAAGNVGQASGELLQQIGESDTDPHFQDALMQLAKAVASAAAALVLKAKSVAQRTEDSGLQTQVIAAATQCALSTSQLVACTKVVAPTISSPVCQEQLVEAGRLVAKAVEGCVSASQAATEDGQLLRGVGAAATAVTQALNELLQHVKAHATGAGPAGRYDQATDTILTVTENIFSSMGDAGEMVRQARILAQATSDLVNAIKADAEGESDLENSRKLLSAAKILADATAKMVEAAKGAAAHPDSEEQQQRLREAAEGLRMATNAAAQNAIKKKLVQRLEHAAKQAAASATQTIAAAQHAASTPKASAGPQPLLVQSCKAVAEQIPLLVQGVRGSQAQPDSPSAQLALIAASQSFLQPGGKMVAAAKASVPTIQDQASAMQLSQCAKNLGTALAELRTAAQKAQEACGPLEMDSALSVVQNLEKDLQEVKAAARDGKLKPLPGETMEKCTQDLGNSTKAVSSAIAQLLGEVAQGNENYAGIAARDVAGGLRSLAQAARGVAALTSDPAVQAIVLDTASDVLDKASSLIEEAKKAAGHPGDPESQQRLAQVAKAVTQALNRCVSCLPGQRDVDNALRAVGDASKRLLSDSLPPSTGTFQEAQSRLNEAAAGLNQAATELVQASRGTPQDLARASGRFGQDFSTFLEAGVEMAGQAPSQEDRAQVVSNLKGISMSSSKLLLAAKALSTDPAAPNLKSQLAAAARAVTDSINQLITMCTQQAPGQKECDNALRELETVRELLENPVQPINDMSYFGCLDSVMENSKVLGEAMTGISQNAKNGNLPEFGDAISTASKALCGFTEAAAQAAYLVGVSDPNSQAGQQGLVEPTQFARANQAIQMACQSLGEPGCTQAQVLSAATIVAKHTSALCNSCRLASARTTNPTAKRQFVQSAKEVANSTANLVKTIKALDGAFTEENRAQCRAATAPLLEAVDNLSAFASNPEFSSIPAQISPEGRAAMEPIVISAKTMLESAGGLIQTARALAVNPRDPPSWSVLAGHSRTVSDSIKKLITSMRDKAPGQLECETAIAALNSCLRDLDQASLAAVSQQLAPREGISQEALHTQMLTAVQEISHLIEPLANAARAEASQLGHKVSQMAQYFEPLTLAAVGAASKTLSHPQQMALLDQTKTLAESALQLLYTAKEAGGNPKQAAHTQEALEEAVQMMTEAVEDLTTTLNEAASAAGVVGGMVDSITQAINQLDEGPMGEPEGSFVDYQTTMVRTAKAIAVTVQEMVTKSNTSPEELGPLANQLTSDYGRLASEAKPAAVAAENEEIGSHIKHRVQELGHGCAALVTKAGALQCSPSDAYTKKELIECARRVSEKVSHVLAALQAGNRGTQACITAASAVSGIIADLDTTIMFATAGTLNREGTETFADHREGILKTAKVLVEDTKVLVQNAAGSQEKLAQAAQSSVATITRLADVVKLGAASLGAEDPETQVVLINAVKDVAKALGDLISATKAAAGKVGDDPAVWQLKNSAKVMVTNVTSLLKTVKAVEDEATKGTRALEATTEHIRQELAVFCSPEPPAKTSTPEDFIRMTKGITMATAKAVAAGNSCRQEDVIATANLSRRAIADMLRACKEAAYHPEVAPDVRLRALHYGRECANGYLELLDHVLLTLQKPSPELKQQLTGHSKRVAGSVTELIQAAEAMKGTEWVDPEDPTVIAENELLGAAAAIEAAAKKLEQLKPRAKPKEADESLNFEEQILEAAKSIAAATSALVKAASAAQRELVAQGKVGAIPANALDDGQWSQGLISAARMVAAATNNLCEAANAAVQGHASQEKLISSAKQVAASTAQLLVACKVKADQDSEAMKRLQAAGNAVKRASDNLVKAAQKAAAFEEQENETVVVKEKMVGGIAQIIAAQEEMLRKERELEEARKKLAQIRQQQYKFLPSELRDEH
Sequence of TLN2 312-417 IRS (domain begin residue: 312, domain end residue: 417), Q9Y4G6 (Q9Y4G6 whole entry): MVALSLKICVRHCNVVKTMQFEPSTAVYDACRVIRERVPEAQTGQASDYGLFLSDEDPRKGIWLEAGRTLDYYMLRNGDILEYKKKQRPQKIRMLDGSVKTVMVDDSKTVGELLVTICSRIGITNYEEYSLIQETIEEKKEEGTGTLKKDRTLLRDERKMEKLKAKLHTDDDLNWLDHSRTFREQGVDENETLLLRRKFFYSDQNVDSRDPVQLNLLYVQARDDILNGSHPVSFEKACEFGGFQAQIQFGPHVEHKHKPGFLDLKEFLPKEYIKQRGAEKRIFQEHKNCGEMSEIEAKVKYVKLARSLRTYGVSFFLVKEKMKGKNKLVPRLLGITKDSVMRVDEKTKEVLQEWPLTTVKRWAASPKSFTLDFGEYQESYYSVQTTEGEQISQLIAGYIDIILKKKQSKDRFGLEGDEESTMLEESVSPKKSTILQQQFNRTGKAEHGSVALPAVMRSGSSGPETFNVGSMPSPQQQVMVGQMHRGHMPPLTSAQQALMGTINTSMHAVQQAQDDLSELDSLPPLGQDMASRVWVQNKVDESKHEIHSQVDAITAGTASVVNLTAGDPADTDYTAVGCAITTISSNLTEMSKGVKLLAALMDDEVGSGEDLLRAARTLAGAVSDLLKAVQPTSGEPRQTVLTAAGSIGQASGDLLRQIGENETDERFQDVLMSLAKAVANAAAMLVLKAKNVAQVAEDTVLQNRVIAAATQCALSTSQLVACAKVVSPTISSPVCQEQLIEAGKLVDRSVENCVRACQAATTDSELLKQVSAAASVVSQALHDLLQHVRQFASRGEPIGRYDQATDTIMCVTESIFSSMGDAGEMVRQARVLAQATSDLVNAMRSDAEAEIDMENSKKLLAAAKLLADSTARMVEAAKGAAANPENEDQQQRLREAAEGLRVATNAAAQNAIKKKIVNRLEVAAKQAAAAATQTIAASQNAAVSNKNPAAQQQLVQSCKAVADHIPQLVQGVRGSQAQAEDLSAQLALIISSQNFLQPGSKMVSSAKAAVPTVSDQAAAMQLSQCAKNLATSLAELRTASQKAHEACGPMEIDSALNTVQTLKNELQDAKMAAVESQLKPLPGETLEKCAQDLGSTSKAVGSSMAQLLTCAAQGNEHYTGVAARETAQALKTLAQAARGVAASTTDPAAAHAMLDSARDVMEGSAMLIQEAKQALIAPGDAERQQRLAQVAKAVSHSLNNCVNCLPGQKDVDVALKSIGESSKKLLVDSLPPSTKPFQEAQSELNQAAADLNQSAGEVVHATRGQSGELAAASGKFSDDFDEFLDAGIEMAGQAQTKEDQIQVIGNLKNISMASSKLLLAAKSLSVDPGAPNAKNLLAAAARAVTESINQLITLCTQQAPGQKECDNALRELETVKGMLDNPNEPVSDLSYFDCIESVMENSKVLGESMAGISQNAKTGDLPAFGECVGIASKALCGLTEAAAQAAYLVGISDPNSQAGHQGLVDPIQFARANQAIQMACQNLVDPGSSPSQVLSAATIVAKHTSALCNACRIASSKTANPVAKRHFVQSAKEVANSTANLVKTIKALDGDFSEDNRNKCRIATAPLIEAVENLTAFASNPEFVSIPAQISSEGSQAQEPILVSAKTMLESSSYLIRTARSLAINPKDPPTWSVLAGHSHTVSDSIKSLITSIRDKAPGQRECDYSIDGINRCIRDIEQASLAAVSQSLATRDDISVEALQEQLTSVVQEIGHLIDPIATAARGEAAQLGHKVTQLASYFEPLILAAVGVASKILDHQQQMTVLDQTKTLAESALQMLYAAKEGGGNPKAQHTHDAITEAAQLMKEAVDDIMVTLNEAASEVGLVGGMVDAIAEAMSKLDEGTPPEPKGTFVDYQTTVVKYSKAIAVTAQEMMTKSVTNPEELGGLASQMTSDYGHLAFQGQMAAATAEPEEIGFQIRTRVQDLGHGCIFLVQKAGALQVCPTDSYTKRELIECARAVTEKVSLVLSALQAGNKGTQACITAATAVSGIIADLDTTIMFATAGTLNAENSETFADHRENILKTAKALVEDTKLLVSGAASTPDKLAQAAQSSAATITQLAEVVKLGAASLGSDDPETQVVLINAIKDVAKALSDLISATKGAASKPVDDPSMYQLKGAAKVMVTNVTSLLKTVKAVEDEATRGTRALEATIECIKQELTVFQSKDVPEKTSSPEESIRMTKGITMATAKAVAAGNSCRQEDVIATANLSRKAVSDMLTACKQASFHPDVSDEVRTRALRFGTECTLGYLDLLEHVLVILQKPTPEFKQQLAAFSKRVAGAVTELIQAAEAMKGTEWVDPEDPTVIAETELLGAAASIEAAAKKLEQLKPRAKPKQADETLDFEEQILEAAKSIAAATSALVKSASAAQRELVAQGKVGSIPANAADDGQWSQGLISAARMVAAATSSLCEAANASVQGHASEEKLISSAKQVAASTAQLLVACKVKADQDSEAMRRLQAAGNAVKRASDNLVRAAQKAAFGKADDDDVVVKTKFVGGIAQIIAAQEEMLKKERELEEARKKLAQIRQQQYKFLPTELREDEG

B1: unnamed (peptide)
chain: VETQWEQWQEYGLKFS
Regarding B1, in experiment [1], the “phage ELISA signal ratio” value is 16.2.

B2: unnamed (peptide)
chain: ELWQHWDMWNVEEPEF
B2: the “phage ELISA signal ratio” value in experiment [2] stood at 7.88.

B3: unnamed (peptide)
chain: NQDRVWVGNSAFKSPD
Consider B3, for which the “phage ELISA signal ratio” value in experiment [3] was 22.

B4: unnamed (peptide)
chain: EPGHWMEWIWDTIELE
In the case of B4, the “phage ELISA signal ratio” value in experiment [2] was determined as 9.32.

B5: unnamed (peptide)
chain: EQWTWEPMWEWMTITD
As to B5, the “phage ELISA signal ratio” value in experiment [4] amounted to 5.86.

B6: unnamed (peptide)
chain: DMVWTNSFLHSHSQLV
Take B6: the “phage ELISA signal ratio” value in experiment [3] is 19.5.

B7: unnamed (peptide)
chain: NPHSHQQFMQAVENHI
In the case of B7, the “phage ELISA signal ratio” value in experiment [5] was 22.2.

B8: unnamed (peptide)
chain: MEWVEVYTKTDYAFPP
Consider B8, for which the “phage ELISA signal ratio” value in experiment [3] amounted to 17.8.

B9: unnamed (peptide)
chain: MLFDDEAMYNWQWHLM
In the case of B9, in experiment [6], the “phage ELISA signal ratio” value was determined as 12.2.

B10: unnamed (peptide)
chain: WTASQYWVYEDGFIPG
For the molecule B10, the “phage ELISA signal ratio” value in experiment [3] turned out to be 23.7.

B11: unnamed (peptide)
chain: PNVGEWQYNLSYIWEM
B11: in experiment [1], the “phage ELISA signal ratio” value stood at 15.5.

B12: unnamed (peptide)
chain: QNNFIQLQEWHWLEGW
Take B12: in experiment [3], the “phage ELISA signal ratio” value is 11.2.

B13: unnamed (peptide)
chain: EFTMNWQYPTQYNFIQ
For the molecule B13, the “phage ELISA signal ratio” value in experiment [1] worked out at 15.3.

B14: unnamed (peptide)
chain: SFPLEFTTDYMYNLMA
With B14, in experiment [6], the “phage ELISA signal ratio” value turned out to be 18.2.

B15: unnamed (peptide)
chain: WAWEDMWFMEQLESTE
In the case of B15, in experiment [4], the “phage ELISA signal ratio” value worked out at 3.89.

B16: unnamed (peptide)
chain: HEQNRMDVRNDGRTGF
For the molecule B16, in experiment [7], the “phage ELISA signal ratio” value turned out to be 8.

B17: unnamed (peptide)
chain: LGHTTAEMIDYMELQW
Consider B17, for which the “phage ELISA signal ratio” value in experiment [6] was determined as 15.3.

B18: unnamed (peptide)
chain: REMLDYYQGVWVPPVS
Consider B18, for which the “phage ELISA signal ratio” value in experiment [7] was determined as 4.26.

B19: unnamed (peptide)
chain: DEEEWWWQFQSHQLPE
For B19, in experiment [8], the “phage ELISA signal ratio” value worked out at 8.77.

B20: unnamed (peptide)
chain: HELHGHLGPYGYPAGT
With B20, the “phage ELISA signal ratio” value in experiment [7] was 7.85.

B21: unnamed (peptide)
chain: WNQWQEWTTDHGVLLE
For B21, the “phage ELISA signal ratio” value in experiment [2] was 7.12.

B22: unnamed (peptide)
chain: WDLNAQVEHMWQYGIA
Consider B22, for which the “phage ELISA signal ratio” value in experiment [3] came out at 15.9.

B23: unnamed (peptide)
chain: MPLHEWEAGWPWEVVG
Take B23: the “phage ELISA signal ratio” value in experiment [2] was 7.35.

B24: unnamed (peptide)
chain: IWDQWYEWNSEWDRLP
With B24, the “phage ELISA signal ratio” value in experiment [2] came to 3.57.

B25: unnamed (peptide)
chain: NENGSYEEHLAWTWGF
Take B25: in experiment [3], the “phage ELISA signal ratio” value was 17.6.

B26: unnamed (peptide)
chain: EHSFLFEDWMWEGKDH
For B26, in experiment [6], the “phage ELISA signal ratio” value was found to be 5.48.

B27: unnamed (peptide)
chain: EMHWMDIWDSLLPESK
Regarding B27, in experiment [2], the “phage ELISA signal ratio” value was found to be 7.87.

B28: unnamed (peptide)
chain: VENVYYGPYQWEGSFQ
As to B28, in experiment [3], the “phage ELISA signal ratio” value was 15.4.

B29: unnamed (peptide)
chain: QERNHHDPHALWESLF
Regarding B29, the “phage ELISA signal ratio” value in experiment [5] was 20.8.
